# Compound activity from PubChem.
# HT1080NT lethal: qHTS for induction of synthetic lethality in tumor cells producing 2HG: qHTS for the HT-1080-NT fibrosarcoma cell line. AID 686970, 2013. 360,000 compounds, 1.6% hits. HT-1080-NT fibrosarcoma viability, CellTiter-Glo ATP luminescence, 48 h. Potency, µM (highest dose often 46.1 µM), without a hit: top-dose activity, negative = less viability, most hits filed as cytotoxic;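 further: NT is the 2HG producing partner of a matched IDH1 knockdown line; 0% = DMSO-treated cells and -100% = media-only wells without cells; nearly all actives have a fitted effect of over 55% in size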
#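 Read-out is CellTiter-Glo luminescence after 10 minutes at room temperature, following 48 hours' compound treatment of HT-1080-NT cells (750 cells/well, RPMI, 5% FBS, 37 degrees C).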
# HT1080 IDH1KD tx: qHTS for induction of synthetic lethality in tumor cells producing 2HG: qHTS for the HT-1080-IDH1KD cell line; HT-1080 IDH1 knockdown viability, ATP luminescence, 48 h; Potency, µM (titrated, usually from 46.1 µM), for the others: at the highest dose activity, negative = toxicity, hits mostly cytotoxic; 360,000 compounds, 2% hits; AID 686971, 2013;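 further: 0% = DMSO wells and -100% = cell-free medium wells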
#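 % activity derives from luminescence (CellTiter-Glo), normalised to DMSO and no-cell wells. HT-1080-IDH1KD cells, 750/well, had 48 h compound exposure at 37 °C.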
# KB-3-1 cytotox: qHTS assay for MDR1-selective chemotherapeutics: Primary screen using the parental adenocarcinoma cell KB-3-1; KB-3-1 viability, CellTiter-Glo ATP luminescence, 72 h; Potency, µM (series often up to 46.1 µM), actives largely listed as cytotoxic; 400,000 compounds, 1.4% hits; further: on the % scale 0 is the no-effect control and ±100 the full control effect; nearly all actives have a fitted effect of over 60% in size
#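 Cytotoxicity measured as CellTiter-Glo luminescence after 72 h at 37 C. Compound titrations were pinned onto drug-naive KB-3-1 parental adenocarcinoma cells grown in DMEM with 10% FBS, and normalized data fitted to concentration-response curves.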
# KB-V1 cytotox: qHTS assay for MDR1-selective chemotherapeutics: Primary screen using the drug-selected MDR subline cells KB-V1. Potency, µM (titrated, usually from 46.1 µM), most hits filed as cytotoxic. KB-V1 MDR cells viability, CellTiter-Glo, 72 h. 400,000 compounds, 3.4% hits. AID 1347076, 2019; further: on the % scale 0 is the no-effect control and ±100 the full control effect; nearly all actives have a fitted effect of over 60% in size
#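 Potencies derive from concentration-effect curves fitted to normalized luminescence (CellTiter-Glo) of KB-V1 cells treated for 72 h at 37 degrees C in phenol-red-free DMEM containing 10% FBS.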
# ATXN2 expr inh: Primary qHTS for Inhibitors of ATXN expression; Potency, µM (top dose mostly 57 µM), for the others: at the highest dose activity change, negative = inhibition, hits mostly inhibitors; HEK-293 ATXN2-luciferase reporter, luminescence, 24 h; 360,000 compounds, 0.72% hits; AID 1745845, 2022; further: on the % scale 0 is the no-effect control and ±100 the full control effect; nearly all actives have a fitted effect of over 55% in size
#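 ATXN2-luciferase reporter cells (luciferase flanked by upstream and downstream ATXN2 gene portions) were treated 24 h at 37 °C with compounds at up to 57 uM. SteadyGlo luminescence gave expression; GF-AFC fluorescence gave viability.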
# S2 tox: Viability Counterscreen for Primary qHTS for Inhibitors of ATXN expression. S2 cells (HEK-293 line with an ATXN2-luciferase reporter) viability, CellTiter-Fluor protease fluorescence, 24 h. Potency, µM (highest dose often 56.7 µM), hits mostly cytotoxic. 400,000 compounds, 0.49% hits; further: nearly all actives have a fitted effect of over 40% in size
# * marks the source's active call; other numbers are inactive results; i = inactive; ? = inconclusive; . = no result shown; ! = a repeat was not active. A selection: hits, their analogues and other compounds. The true share with any hit is near 6.2%. The call rests on the fitted dose curve; in most records, active means well fitted curve in the direction sought with a large enough effect; inconclusive means small, poorly fitted or top-dose-only effect, or another doubt; inactive means no such curve, though single readings can be large; an effect the other way counts as inactive or inconclusive. Potency means the concentration at half of the fitted maximal effect.
SMILES,HT1080NT lethal,HT1080 IDH1KD tx,KB-3-1 cytotox,KB-V1 cytotox,ATXN2 expr inh,S2 tox
CCOc1ccc(C(O)(CCC(C)C)C(CN2CCOCC2)c2ccccc2)cc1 (stereo not given),?,18µM*,i,?,-28%,i
CCC(C)(C)NC(=O)C(c1ccc(C)o1)N(C(=O)c1csnn1)c1cccc(F)c1 (stereo not given),0%,-9%,i,16µM*,3%,i
CCCC(=O)c1ccc(OC(=O)c2c(-c3ccccc3Cl)noc2C)cc1,.,.,?,i,.,.
COc1ccc(OC)c(NC(=O)CCc2nc(-c3ccc(C)cc3)no2)c1,.,.,i,?,-19%,i
CC1CCN(C(=O)CSc2nc3ccccc3s2)CC1,9%,7%,i,15µM*,41%,i
Cc1cc(C)c(NC(=O)CSc2ccc(-c3sc(-c4ccccc4)nc3C)nn2)c(C)c1,.,.,i,i,.,.
C=CCn1c(-c2ccc(OC)c(OC)c2)n[nH]c1=S,6%,11%,?,16µM*,-6%,i
COc1cc(OC)c(NC(=O)N2CCc3c(sc4c3CCCC4)C2c2ccccc2)cc1Cl (stereo not given),.,.,i,i,-2%,i
Cc1ccc(-c2noc(CC(=O)c3ccc([N+](=O)[O-])cc3)n2)cc1,0%,0%,i,16µM*,-8%,i
CC(C)N=C(NS(=O)(=O)c1cccs1)c1ccccc1,-7%,16%,i,i,2%,i
O=C(Cn1cncn1)N1CCOc2ccc(CN3CCN(c4ccccc4)CC3)cc2C1,.,.,.,.,.,i
COc1ccccc1Cc1c(-c2cccc(Cl)c2)nc2ccc(Br)cn12,-2%,-5%,i,i,19%,i
CCCCOC(=O)C1=C(C)Nc2ncnn2C1c1ccc(OCC)c(OC)c1 (stereo not given),7%,7%,i,4.6µM*,5%,i
O=C(CN(Cc1ccccc1)S(=O)(=O)c1cccc(C(F)(F)F)c1)NC1CCCCC1,-9%,-7%,i,3.7µM*,5%,i
CCOC(=O)c1c(C)n(C)c2ccc(OCC(O)CN3CCCCCC3)cc12 (stereo not given),-23%,-9%,i,i,-30%,18µM*
[O-][N+]1=c2ccc(Nc3ccccc3)cc2=NC12CCCCC2,?,16µM*,?,?,?,14µM*
CC(CN1CCc2nnc(CNC(=O)c3cccc(F)c3)n2CC1)c1ccccc1 (stereo not given),.,.,.,.,.,i
Cc1ccc(S(=O)(=O)Nc2ccc(Cl)cc2)cc1NC(=O)c1cc2c(s1)CCCC2,?,?,i,15µM*,-14%,?
COc1cccc(C(=O)NCCS(=O)(=O)N(C)C2CCCCC2)c1,4%,16%,i,12µM*,10%,?
COc1cccc(NC(c2nnc(-c3ccccc3)o2)c2ccc(F)cc2Cl)c1 (stereo not given),.,.,i,i,9%,i
COc1ccc(OC)c2sc(N(CCN(C)C)C(=O)/C=C/c3cccs3)nc12,18µM*,16µM*,?,?,?,.
Cc1ccc(C)c(NC(=O)c2oc(=O)c3ccccc3c2-c2ccccc2)c1,-1%,-13%,i,18µM*!,-15%,i
CC(=O)Nc1ccc(-c2ccnc3c2CC(C(=O)Nc2cccc(Oc4ccccc4)c2)O3)cc1 (stereo not given),?,15µM*,?,?,?,?
CCOC(=O)c1c(NC(C)=O)sc2c(OCCN(CC)CC)c(Br)ccc12,-6%,-28%,i,i,?,?
Cc1ccc(CN2C(=O)c3ccccc3C2c2nnnn2-c2ccc3c(c2)OCCO3)cc1 (stereo not given),-16%,?,?,i,-19%,?
SMILES,HT1080NT lethal,HT1080 IDH1KD tx,KB-3-1 cytotox,KB-V1 cytotox,ATXN2 expr inh,S2 tox
Cc1ccc(NCc2cccn2-c2nnc(N3CCCCCC3)s2)cc1,.,.,i,i,-8%,i
COc1ccc(NC(=O)c2cccc3c(-c4ccc(O)c(OC)c4)coc23)cc1,?,?,i,?,-12%,i
CCOc1c(Br)cc(C2CC(=O)Nc3cc(OC)c(OC)cc32)cc1OC (stereo not given),-29%,?,i,i,11%,i
CCCn1nc(C(=O)NCC2COc3ccccc3O2)c2ccccc2c1=O (stereo not given),-9%,3%,i,7.3µM*,-13%,i
O=S(=O)(c1ccccc1C(F)(F)F)N1CCN(c2ncnc3sccc23)CC1,-21%,-28%,?,?,?,i
COc1ccc(/C(O)=C/c2nc3ccc(C(=O)NCCc4cccc(C)c4)cc3[nH]c2=O)cc1OC,8%,17%,10µM*,i,?,?
COc1ccccc1NC(=O)Cc1csc(NC(=S)Nc2ccc(C)cc2)n1,6.3µM*,7.1µM*,?,10µM*,-10%,i
COc1ccc2c(c1)C/C(=C\c1ccc(N(C)C)cc1)C2=O,.,.,i,i,.,.
O=C(CSc1nc2ccccc2s1)N1c2ccccc2Sc2ccccc21,0%,-15%,?,21µM*,-15%,i
COc1ccc(OC)c(NC(=O)C2CCN(c3cc(-c4ccccc4)nc4ncnn34)CC2)c1,0%,-7%,i,15µM*,?,i
COC(=O)C1=C(C)NC(C)=C(C(=O)OC)C1c1cc2ccc(C)cc2[nH]c1=O,-27%,?,?,i,8%,i
CCc1c(C)nc2ncnn2c1N1CCC(C(=O)NCc2cccc(OC)c2)CC1,5%,?,?,23µM*,-4%,i
CCN(CC)CCCNC(=O)c1ccc(Cn2c(SCc3ccccc3)nc3cccnc32)cc1,.,.,i,i,8%,?
CCCCn1nc(C(=O)N(C)CC(=O)Nc2ccc(F)c(F)c2F)ccc1=O,10%,-7%,i,15µM*,-1%,i
CCOc1cccc(C(=O)Nc2ccc(-c3nc4ncccc4o3)cc2C)c1,.,.,i,i,?,?
